Screening results deposited in PubChem by National Center for Advancing Translational Sciences (NCATS).
NS1 inh: qHTS Assay for Inhibitors of Influenza NS1 Protein Function; 270,000 compounds, 0.4% hits; Potency, µM (series often up to 46.1 µM), without a hit: at the top dose activity, positive = more growth; also: actives are rising curves; nearly all actives have a fitted effect of over 50% in size
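OD600 was taken as the measure of yeast growth restored by compound in an NS1-expressing S. cerevisiae strain. Cells had been washed out of glucose medium and diluted 1:100 into galactose -URA medium, pH 6.0.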
SARS PLP yeast: qHTS of Yeast-based Assay for SARS-CoV PLP; S. cerevisiae expressing SARS-CoV PLpro, growth rescue; Potency, µM (titrated, usually from 32.9 µM), without a hit: at the highest dose activity, positive = growth rescue, usual class: activators; 330,000 compounds, 0.19% hits; AID 485353, 2010; also: 0% is about no effect; nearly all actives have a fitted effect of over 55% in size
Pf growth 96h: Primary qHTS for delayed death inhibitors of the malarial parasite plastid, 96 hour incubation. P. falciparum luciferase reporter growth, 96 h. Potency, µM (doses to about 28.7 µM), without a hit: top-dose activity change, negative = inhibition, usual class: inhibitors. 320,000 compounds, 6.9% hits. AID 504834, 2011; active = well fitted inhibition curve with a large enough effect; inconclusive = small, poorly fitted or top-dose-only effect, or another doubt; inactive = no such curve, though single readings can be large or run the other way; also: % is scaled to controls: 0 for no effect and ±100 for the full control effect
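Luminescence readout: decreased luciferase signal marks inhibited growth of reporter-expressing P. falciparum in infected red cells (2% hematocrit, 0.05% parasitemia final), exposed to compound two generations (96 h, 37 C, 5% CO2).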
Pf growth 48h: Primary qHTS for delayed death inhibitors of the malarial parasite plastid, 48 hour incubation. P. falciparum luciferase growth in erythrocytes, 48 h. Potency, µM (doses to about 28.7 µM), inactives show at the top dose activity change, negative = inhibition, usual class: inhibitors. 310,000 compounds, 5.9% hits. AID 504832, 2011; active = well fitted inhibition curve with a large enough effect; inconclusive = small, poorly fitted or top-dose-only effect, or another doubt; inactive = no such curve, though single readings can be large or run the other way; also: % is scaled to controls: 0 for no effect and ±100 for the full control effect
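A one-generation exposure of luciferase-tagged malaria parasites in RPMI 1640/Albumax erythrocyte culture, 37 C and 5% CO2. Inhibition is inferred from decreased luminescence after adding detection reagent.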
An asterisk follows results filed as active; ? = inconclusive; / = no result given; [ ] = another dose, or the depositor's remark. Compounds with a hit are over-represented: about 10% of the library has one in this group of screens. Unless noted, calls follow the shape of the full dose curve. Potency is read from the fitted curve at half-maximal effect.

SMILES	NS1 inh	SARS PLP yeast	Pf growth 96h	Pf growth 48h
COc1ccc(-n2ncc(C(C)NS(=O)(=O)c3cc(F)ccc3C)c2C)cc1 (configuration not stated)	14%	1%	6%	-10%
COc1ccc(CCNC(=S)N2CCN(S(=O)(=O)c3ccccc3F)CC2)cc1	-11%	-9%	?	13µM*
CN(C)CCCN(C(=O)c1ccc(S(=O)(=O)N2CCCCC2)cc1)c1nc2cc3c(cc2s1)OCO3	3%	1%	-6%	12µM*
O=C(CSc1cn(Cc2ccccc2)c2ccccc12)NCc1ccc(F)cc1	17%	-2%	9.3µM*	?
O=[N+]([O-])c1ccc(CSc2ccccn2)cc1	2%	1%	25%	/
COc1cccc(C2CCCN2Cc2nc(-c3cnccn3)no2)c1 (configuration not stated)	-2%	0%	14%	13µM*
COc1cccc(O)c1CN1CCC(C(=O)Nc2ccc(-c3cccc(C)c3)cc2)CC1	-12%	2%	4.1µM*	4.1µM*
CCC(NC(=S)NCc1ccc(F)cc1)c1ccccc1 (configuration not stated)	-36%	1%	?	6.6µM*
Cc1cc(C)n2nc(/C(C#N)=C/c3ccccn3)c(C#N)c2n1	/	1%	?	419%
Cc1ccc(S(=O)(=O)N2CCOC2CNC(=O)C(=O)NCc2ccc(Cl)cc2)cc1 (configuration not stated)	5%	3%	4%	5%
CC(c1nccs1)N(C)C(=O)CCc1nnc(CCc2ccccc2)o1 (configuration not stated)	1%	1%	28%	5%
CCOc1cc(C)nc(N2CCCC(C(=O)NCc3ccccc3F)C2)n1 (configuration not stated)	-19%	2%	/	2.9µM*
Cc1cc(C)c2cc(CN(CCO)C(c3nnnn3Cc3ccc(F)cc3)C(C)C)c(=O)[nH]c2c1 (configuration not stated)	1%	0%	12µM*	?
CCn1c(-c2cc(-c3ccc(C)c(C)c3)nc3ccccc23)n[nH]c1=S	5%	-2%	3.7µM*	4.1µM*
Cc1ccc(C2(C)CC(C)(C)N(C(=O)CSc3nnc(C)s3)c3ccccc32)cc1 (configuration not stated)	12%	-47%	?	13µM*
C/C(=N/NC1=NCCN1)c1cn(C2=NCCN2)nc1C	3%	/	/	/
CCCc1ccc(C(=O)NNC(=O)c2ccc(Br)cc2)cc1	13%	2%	-8%	-2%
FC(F)(F)c1ccccc1C1C2=C(Nc3ncnn31)c1ccccc1CCC2 (configuration not stated)	8%	-3%	/	?
CCOC(=O)C(=CNc1cccnc1Oc1ccc(C)c2c1CCC2)C(=O)OCC	3%	2%	8.3µM*	12µM*
Cc1ccc2cccc(OCC(=O)c3cc(C)n(Cc4ccco4)c3C)c2n1	/	2%	?	13µM*
CC1CN(CC(O)COc2ccccc2C(C)(C)C)CC(C)O1 (configuration not stated)	0%	0%	8.3µM*	2.3µM*
COc1ccc(NC(=O)CCc2nnc3ccc(N4CCC(C)CC4)nn23)cc1OC	6%	-2%	4.1µM*	-1%
COc1cc(S(=O)(=O)NCCN2CCOCC2)ccc1-n1cnnn1	/	0%	53%	13%
CCc1ccccc1NS(=O)(=O)c1cc2c3c(c1)CCN3C(=O)CC2	/	-3%	-15%	-21%
Cc1cc(C)c(C)c(S(=O)(=O)NCc2ccc(C(=O)N3CCOCC3)cc2)c1C	-1%	3%	43%	8.3µM*
Cc1noc(C)c1NC(=O)Nc1ccc2c(c1)CC(=O)N([C@@H](C)CO)C[C@@H](C)[C@@H](CN(C)C(=O)Nc1cccc3ccccc13)O2	/	2%	/	/
CCN1CCN(Cc2ccc(NC(=O)c3cc(NC(=O)c4ccc5n[nH]nc5c4)cc(OC)c3)cc2C(F)(F)F)CC1	-12%	-1%	2.3µM*	4.1µM*
CCOC(=O)c1cc(-c2ccc(N3CCOCC3)cc2)nn1-c1ccc(F)cc1F	-20%	19%	12µM*	12µM*
CCc1ccc(C(=O)NNC(=O)C2CC(=O)N(Cc3ccccc3)C2)cc1 (configuration not stated)	/	0%	22%	-5%
